Screening results deposited in PubChem by The Scripps Research Institute Molecular Screening Center.
Rows were chosen to be rich in hits. Some 1.1% of all compounds tested hit in one or more screens of this group.
HTR5A ag ctr: activates human HTR5A in OPRM1-OPRD1 agonist counter-screen; P47898; activation, % at 9.3 µM; 340,000 tested, 0.61% active; HTR5A agonist assay, luminescence, cell-based; in the data active = activation mostly above about 9.5%, no sharp cut-off; inactive = mostly below about 7.6%;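 note: 0% = cells with vehicle only and 100% = reference agonist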
MOR-DOR ag-1: OPRM1-OPRD1 heterodimerization agonism. P35372+P41143. cells, luminescence. activation, % at 9.3 µM. 340,000 tested, 0.3% active;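 note: 0% = vehicle-treated cells and 100% = reference agonist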
Target sequence (P35372 whole entry, looked up): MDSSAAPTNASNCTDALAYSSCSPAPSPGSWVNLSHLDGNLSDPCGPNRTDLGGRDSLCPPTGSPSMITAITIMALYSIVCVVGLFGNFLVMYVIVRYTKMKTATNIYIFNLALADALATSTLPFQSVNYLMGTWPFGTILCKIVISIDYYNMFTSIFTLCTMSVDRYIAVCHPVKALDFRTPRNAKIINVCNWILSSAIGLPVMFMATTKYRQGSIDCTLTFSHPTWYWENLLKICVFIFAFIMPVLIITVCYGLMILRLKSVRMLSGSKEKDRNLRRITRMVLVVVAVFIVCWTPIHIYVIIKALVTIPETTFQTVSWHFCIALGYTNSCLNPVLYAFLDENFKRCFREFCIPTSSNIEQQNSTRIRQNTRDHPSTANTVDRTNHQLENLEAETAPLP
Target sequence (P41143 whole entry, looked up): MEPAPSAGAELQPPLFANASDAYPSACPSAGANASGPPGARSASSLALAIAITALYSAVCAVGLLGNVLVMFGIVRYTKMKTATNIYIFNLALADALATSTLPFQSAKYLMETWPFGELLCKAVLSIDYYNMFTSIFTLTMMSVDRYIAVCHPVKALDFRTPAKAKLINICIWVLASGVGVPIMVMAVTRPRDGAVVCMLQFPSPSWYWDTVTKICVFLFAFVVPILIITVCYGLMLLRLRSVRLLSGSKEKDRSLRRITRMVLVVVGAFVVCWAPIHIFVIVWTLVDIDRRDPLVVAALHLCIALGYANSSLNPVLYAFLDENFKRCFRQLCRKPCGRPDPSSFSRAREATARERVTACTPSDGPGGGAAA
OPRM1-OPRD1 inv: mu-delta opioid heterodimer inverse agonism | P35372+P41143 | cell-based MOR-DOR heterodimer luminescence | inhibition, % at 9.3 µM | 340,000 tested, 0.21% active | AID 504357; in the data active = inhibition above about 22%, passing the limit was not always enough;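 note: 0% = cells with DMSO and 100% = wells without cells with DMSO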
HTR5A inv ag: HTR5A inverse agonism, opioid heterodimer counter-screen; P47898; HTR5A cell line, luminescence; inhibition, % at 9.3 µM; 340,000 tested, 0.083% active; in the data active = inhibition mostly above about 23%, no sharp cut-off; inactive = mostly below about 18%;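 note: 0% = cells with DMSO and 100% = no-cell wells with DMSO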
MOR-DOR ag-2: opioid heterodimer agonism, HTR5A counter-screen; U2OS counter-screen cells, complementation luminescence, 3 h; 800 tested, 13% active; shares compounds with HTR5A ag ctr; activation, % at 9.3 µM
HTR5A ag confirm: confirmation of human HTR5A agonists. shares compounds with HTR5A ag ctr. HTR5A agonist cell assay, luminescence. activation, % at 9.3 µM. 800 tested, 17% active; in the data active = activation above about 17%;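 note: 0% = cells with vehicle only and 100% = full reference agonist response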
Numbers without * were called inactive; x = not tested or not shown. Cut-off read from the data, not from the text of the source, unless noted: active = activation above about 18%; inactive = the rest.

SMILES	HTR5A ag ctr	MOR-DOR ag-1	OPRM1-OPRD1 inv	HTR5A inv ag	MOR-DOR ag-2	HTR5A ag confirm
O=C(COC(=O)c1ccc(Br)cc1)NCc1ccccc1	0	-1	5	-4	x	x
COC(=O)c1cccc(C23CC4(C2)[C@H](CN(Cc2ccc(-c5ccccc5)cc2)[C@@H]4c2ccccc2)C3c2ccc(Cl)nc2)c1 (some centres not stated)	1	-3	19	-4	x	x
O=C(O)C(CO)(c1ccccc1)c1ccccc1	3	-2	10	-10	x	x
Cc1cc(C)n(CC(C)(O)c2ccccc2)n1 (configuration not stated)	-3	-3	17	10	x	x
Cc1nn(Cc2ccccc2Cl)c2sc(C(=O)Nc3nccs3)cc12	6	5	-32	-18	x	x
Cc1ccc(NC(=O)Cn2nnc(C(=O)Nc3ccc(C)c(C)c3)c2N)cc1	4	-1	4	-14	x	x
CCCCC1CCC(C(=O)Nc2ccc(N3CCOCC3)cc2N2CCOCC2)CC1 (configuration not stated)	0	-1	4	0	x	x
CCN(CC)CCNC(=O)c1ccc(NC(=O)COc2ccc3c(c2)CCC3)cc1	17*	-2	8	-41	3	7
CC(C)(C)OC(=O)N[C@@H](C(=O)OC(C)(C)C)c1ccccc1	25*	1	-4	-68	6	5
CCN1CCc2c(sc(NC(=O)C3COc4ccccc4O3)c2C(N)=O)C1 (configuration not stated)	15*	-2	13	-44	-3	-2
COc1ccc(OC)c(NC(=O)c2cc(OC(C)=O)cc(C(=O)Nc3cc(OC)ccc3OC)c2)c1	18*	3	-14	-68	0	-4
C=C1CCc2c([nH]c3ccc(OCC(C)C)cc23)C1=O	22*	5	-26	-81	9	14
COC(=O)C1=C(C)N(Cc2ccccc2)C(=NCc2cc(OC)c(OC)c(OC)c2)N[C@H]1c1ccc(Br)cc1	14*	2	-13	-12	-1	0
O=C(c1ccc2c(Cl)c3c(nc2c1)CCCC3)N1CCN(c2ccc(F)cc2)CC1	16*	1	-8	-41	5	5
O=C(NNC(=O)c1cccc2ccccc12)c1ccccc1O	5	-2	13	-32	x	x
CCCCN1C(=O)C(=O)N(CC(=O)c2ccc3c(c2)CCCC3)C1=O	-2	2	-9	5	x	x
O=C(c1ccc(Cl)c(S(=O)(=O)N2CCCCCC2)c1)N1CCN(c2ccccn2)CC1	25*	2	-12	-90	1	31*
O=C(CSc1ccc2ccccc2n1)c1ccc2c(c1)OCO2	40*	0	-1	-121	5	53*
O=C(COC(=O)/C=C/c1cccc(C(F)(F)F)c1)NC1CCS(=O)(=O)C1 (configuration not stated)	4	-2	8	-10	x	x
COc1ccc(Cl)cc1NC(=O)NCc1ccccn1	17*	-2	13	-41	11	0
COc1ccc(C(=O)N/C(=C\c2cccc3ccccc23)C(=O)NCCc2c[nH]c3ccccc23)cc1OC	19*	-2	10	-47	0	-1
CC(=O)c1ccc(OCCCC(=O)NCC(c2ccco2)N(C)C)cc1 (configuration not stated)	4	-3	14	-11	x	x
CCCCCCCCCCCCCCCC[n+]1ccc(/C=N/O)cc1	26*	5	-24	-40	16	9
CC1(C)CC(n2c(NCCO)nc3c(c2=O)C2(CCCC2)Cc2ccccc2-3)CCO1 (configuration not stated)	23*	4	-26	-60	1	0
COc1ccc([C@@H]2C[C@@H](c3ccccc3)Oc3cc(C)cc(C)c32)cc1	25*	0	1	-68	3	2
SMILES	HTR5A ag ctr	MOR-DOR ag-1	OPRM1-OPRD1 inv	HTR5A inv ag	MOR-DOR ag-2	HTR5A ag confirm
CCCCNc1c(-c2cccc(-c3cc(C(C)=O)cs3)c2)nc2cc(C)ccn12	24*	8	-46	-69	5	6
COc1ccc(CCNC(=O)COc2ccc(N(C)S(=O)(=O)c3ccc(C)cc3)cc2)cc1	16*	0	-1	1	-1	-4
CC(=O)N1c2c(cc(Br)cc2S(=O)(=O)N2CCN(c3ccccn3)CC2)CC1C (configuration not stated)	4	-2	10	-5	x	x
FC(F)(F)c1cnc(N2CCCN(C(=S)Nc3ccccc3)CC2)c(Cl)c1	17*	7	-34	-44	-2	0
COc1ccccc1-c1nc(C#N)c(N2CCc3ccccc3C2)o1	9	1	-7	-26	x	x
COCCC(=O)N1CCC(Oc2ccc(C(=O)N3CCCC(OC)C3)cc2)CC1 (configuration not stated)	-4	0	-2	17	x	x
Cc1cc2cc(CCNS(=O)(=O)c3ccc(F)cc3)c(=O)[nH]c2cc1C	0	0	-3	-5	x	x
Cc1ccc(NC(=O)CN2CCN(S(=O)(=O)c3ccc(F)cc3)CC2)cc1C	-2	-4	14	-2	x	x
CC(C)NC(=O)C(C)N1CCN(S(=O)(=O)c2ccc3ccccc3c2)CC1 (configuration not stated)	-1	-1	7	2	x	x
Cc1ccc(C)c(N2CCN(C(=O)CCCOc3cc(=O)n(C)c4ccccc34)CC2)c1	3	-1	4	24	x	x
CC(C)(C)c1cc(C(=O)NNc2cc(C(F)(F)F)ccc2Cl)n(Cc2ccccc2)n1	18*	18	-89	15	12	16
Cn1cc(CN2CCC(n3nccc3NC(=O)CCOc3ccccc3)CC2)cn1	0	-2	11	3	x	x
CC(=O)N1CCCC(N2CCN(c3cccc(C(F)(F)F)c3)CC2)C1 (configuration not stated)	2	-2	8	-8	x	x
O=C(CCN1CCOCC1)NC1CCCN(Cc2ccccc2F)C1 (configuration not stated)	2	-2	6	2	x	x
C=CCn1c(SCC(=O)Nc2sccc2C(N)=O)nc2sc(C)c(C)c2c1=O	18*	-1	6	-46	0	-3
O=C(CN1CCN(c2ccccc2O)CC1)Nc1cc([N+](=O)[O-])ccc1Cl	2	3	-14	8	x	x
CCN(CC)C(=O)c1ccc(S(=O)(=O)N2CCC(c3nc4ccccc4s3)CC2)cc1	21*	2	-15	-55	5	4
Cn1cc([N+](=O)[O-])c(C(=O)NC2CCCCCCC2)n1	1	-1	7	-3	x	x
CC(=O)c1ccc(N(CC(=O)NCC2CCCO2)C(=O)CCC(=O)Nc2cc(C)on2)cc1 (configuration not stated)	14*	2	-11	-26	3	0
O=[n+]1c2c(n([O-])c3cc(F)c(N4CCCC4)cc31)CCCC2	15*	-2	11	-35	1	40*
Cc1ccc2oc(=O)c3cnn(CC(=O)NC4CCCCC4C)c3c2c1 (configuration not stated)	21*	0	-2	-54	1	0
CCCOc1ccccc1/C=C1\SC(N2CCCCC2)=NC1=O	16*	-1	3	-61	0	24*
CN(C)S(=O)(=O)N1CCC(Oc2cccc(C(=O)N3CCSCC3)c2)CC1	11	-2	10	15	x	x
Cc1coc2cc3oc(=O)c(CCC(=O)N4C[C@H]5C[C@@H](C4)c4cccc(=O)n4C5)c(C)c3cc12	26*	-2	10	-10	1	51*
